Experiment [1] can be described thus: CEETOX_H295R_ESTRONE: CeeTox H295R High-throughput Steroidogenesis Assay for Estrone (AID 2283441).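 Note: estrone secreted into medium measured by LC-MS/MS after dansyl derivatization.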 Particulars: actives raise or lower the signal. Summed up:
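H295R cells prestimulated 48 h with 10 uM forskolin, then exposed 48 h to chemicals in 0.1% DMSO final; estrone in medium extracted with MTBE, dansyl-derivatized, quantified by HPLC-MS/MS; bidirectional fitting versus DMSO, viability by MTT.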

Experiment [2] is described as follows: CEETOX_H295R_PROG: CeeTox H295R High-throughput Steroidogenesis Assay for Progesterone (PROG) (AID 2283442). Particulars: actives raise or lower the signal. In outline: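 Progesterone secreted by human H295R cells was measured by LC-MS/MS following 48 h chemical exposure at 0.1% DMSO, preceded by 48 h forskolin (10 uM) stimulation. Same-well MTT viability; cytotoxic concentrations diluted 10- or 100-fold and retested.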

Experiment [3] is described as follows: CEETOX_H295R_TESTO: CeeTox H295R High-throughput Steroidogenesis Assay for Testosterone (TESTO) (AID 2283457). The conditions noted are these: actives raise or lower the signal. In outline: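 Testosterone secreted into the medium over 48 h by H295R cells (maximum passage 10) was quantified by LC-MS/MS after MTBE extraction. Fitted in both directions against DMSO, with concentrations diluted until MTT viability was ≥70%.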

Read-out in experiment [4]: Tumor necrosis factor receptor superfamily member 6 (Homo sapiens) (UniProt P25445)
Briefly: LTEA_HepaRG_FAS: Life Technologies and Expression Analysis (LTEA) Assay for Fas cell surface death receptor (FAS) using HepaRG (AID 2283447). The conditions noted are these: mRNA level, 48 h; actives raise or lower the signal. Summed up:
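Differentiated human HepaRG cells, pre-cultured 48 h, were exposed in duplicate for 48 h to 8-point half-log concentrations (top 100 uM, 0.5% DMSO) in serum-free induction medium; FAS mRNA measured by qRT-PCR, normalized to ACTB/GAPDH/POLR2A, bidirectional fit versus DMSO.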

Read-out in experiment [5]: Fatty acid synthase (Homo sapiens) (UniProt P49327)
Briefly: LTEA_HepaRG_FASN: Life Technologies and Expression Analysis (LTEA) Assay for Fatty Acid Synthase (FASN) using HepaRG (AID 2283448). Particulars: mRNA level, 48 h; actives raise or lower the signal. Summed up:
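FASN expression changes, up or down relative to 0.5% DMSO, were measured by qRT-PCR in human HepaRG cells after 48 h treatment with chemicals at eight concentrations (half-log steps from 100 uM).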

Read-out in experiment [6]: Cyclin Dependent Kinase Inhibitor 1A (CDKN1A), CDKN1A (gene 1026)
Briefly: LTEA_HepaRG_CDKN1A: Life Technologies and Expression Analysis (LTEA) Assay for Cyclin Dependent Kinase Inhibitor 1A (CDKN1A) using HepaRG (AID 2283450). The conditions noted are these: mRNA level, 48 h; actives raise or lower the signal. Summed up:
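Expression quantified by Fluidigm qRT-PCR with ACTB, GAPDH and POLR2A normalization, fitted bidirectionally against 0.5% DMSO. Cells: HepaRG, plated 48 h then treated 48 h in serum-free induction medium, top concentration 100 uM with half-log dilutions.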

Read-out in experiment [7]: Cyclin D1 (CCND1), CCND1 (gene 595)
Briefly: LTEA_HepaRG_CCND1: Life Technologies and Expression Analysis (LTEA) Assay for Cyclin D1 (CCND1) using HepaRG (AID 2283451). Particulars: mRNA level, 48 h; actives raise or lower the signal. Summed up: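 Expression of CCND1 was quantified by qRT-PCR on Fluidigm arrays using ACTB, GAPDH and POLR2A as reference genes. HepaRG cultures, plated 48 h beforehand, were dosed for 48 h at up to 100 uM (half-log, 8 points) in 0.5% DMSO.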

Read-out in experiment [8]: catalase (CAT), CAT (gene 847)
Description: LTEA_HepaRG_CAT: Life Technologies and Expression Analysis (LTEA) Assay for catalase (CAT) using HepaRG (AID 2283452). Particulars: mRNA level, 48 h; actives raise or lower the signal. In outline:
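Differentiated HepaRG cells in serum-free induction medium were dosed 48 h in duplicate, eight half-log concentrations from 100 uM in 0.5% DMSO. Transcript measured by TaqMan qRT-PCR, normalised to ACTB/GAPDH/POLR2A, fitted bidirectionally against DMSO.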

Read-out in experiment [9]: flavin-containing dimethylaniline monooxygenases 3 (FMO3), FMO3 (gene 2328)
Briefly: LTEA_HepaRG_FMO3: Life Technologies and Expression Analysis (LTEA) Assay for flavin-containing dimethylaniline monooxygenases 3 (FMO3) using HepaRG (AID 2283453). The conditions noted are these: mRNA level, 48 h; actives raise or lower the signal. Summed up:
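Differentiated HepaRG cells in serum-free induction medium, exposed 48 h in duplicate to 8 half-log concentrations up to 100 uM in 0.5% DMSO. FMO3 mRNA by qRT-PCR, normalized to ACTB, GAPDH, POLR2A; bidirectional fit vs DMSO.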

Read-out in experiment [10]: Cytochrome P450 (CYP1A1), CYP1A1 (gene 1543)
Description: LTEA_HepaRG_CYP1A1: Life Technologies and Expression Analysis (LTEA) Assay for Cytochrome P450 (CYP1A1) using HepaRG (AID 2283454). Particulars: mRNA level, 48 h; actives raise or lower the signal. Summed up:
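CYP1A1 transcript levels measured by Fluidigm qRT-PCR against three housekeeping genes, 48 h after chemical dosing of human HepaRG cells (highest concentration 100 uM, half-log steps, 0.5% DMSO vehicle). Gain or loss of signal fitted relative to DMSO.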

Read-out in experiment [11]: CFLAR gene, CFLAR (gene 8837)
Briefly: LTEA_HepaRG_CFLAR: Life Technologies and Expression Analysis (LTEA) Assay for CFLAR gene using HepaRG (AID 2283455). The conditions noted are these: mRNA level, 48 h; actives raise or lower the signal. Summed up:
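HepaRG cells were plated for 48 h, switched to serum-free induction medium, then exposed in duplicate for 48 h to 8 concentrations (top 100 uM, half-log steps, 0.5% DMSO). CFLAR mRNA was measured by qRT-PCR, normalized to ACTB, GAPDH and POLR2A.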

Read-out in experiment [12]: Forkhead box O1 (FOXO1), FOXO1 (gene 2308)
Description: LTEA_HepaRG_FOXO1: Life Technologies and Expression Analysis (LTEA) Assay for Forkhead box O1 (FOXO1) using HepaRG (AID 2283456). Particulars: mRNA level, 48 h; actives raise or lower the signal. Summed up: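 Differentiated human HepaRG cells in serum-free induction medium were exposed in duplicate for 48 h to eight half-log concentrations (top 100 uM, 0.5% DMSO). FOXO1 mRNA was measured by TaqMan qRT-PCR, normalised to ACTB, GAPDH and POLR2A, and fitted bidirectionally against DMSO.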

Read-out in experiment [13]: growth arrest and DNA damage 45 (GADD45A), GADD45A (gene 1647)
Description: LTEA_HepaRG_GADD45A: Life Technologies and Expression Analysis (LTEA) Assay for growth arrest and DNA damage 45 (GADD45A) using HepaRG (AID 2283458). The conditions noted are these: mRNA level, 48 h; actives raise or lower the signal. In outline: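 Cells plated and cultured 48 h, switched to serum-free induction medium, then dosed for 48 h (100 uM top, half-log dilutions, 0.5% DMSO). RNA was isolated and transcript measured by Fluidigm qRT-PCR.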

Read-out in experiment [14]: Forkhead box O3 (FOXO3), FOXO3 (gene 2309)
Description: LTEA_HepaRG_FOXO3: Life Technologies and Expression Analysis (LTEA) Assay for Forkhead box O3 (FOXO3) using HepaRG (AID 2283459). The conditions noted are these: mRNA level, 48 h; actives raise or lower the signal. Summed up: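 Differentiated human HepaRG cells in serum-free induction medium were exposed in duplicate for 48 h to eight half-log concentrations up to 100 uM in 0.5% DMSO. FOXO3 mRNA was quantified by qRT-PCR, normalized to ACTB, GAPDH and POLR2A, with bidirectional fitting versus DMSO.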

Read-out in experiment [15]: ABC Transporter (ABCB1), ABCB1 (gene 5243)
Description: LTEA_HepaRG_ABCB1: Life Technologies and Expression Analysis (LTEA) Assay for ABC Transporter (ABCB1) using HepaRG (AID 2283460). The conditions noted are these: mRNA level, 48 h; actives raise or lower the signal. In outline:
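Differentiated human HepaRG cells, plated 48 h then switched to serum-free induction medium, were exposed in duplicate to eight half-log concentrations up to 100 uM in 0.5% DMSO for 48 h. ABCB1 mRNA was measured by TaqMan qRT-PCR, normalized to ACTB/GAPDH/POLR2A.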

Read-out in experiment [16]: growth arrest and DNA damage 45 (GADD45B), GADD45B (gene 4616)
Briefly: LTEA_HepaRG_GADD45B: Life Technologies and Expression Analysis (LTEA) Assay for growth arrest and DNA damage 45 (GADD45B) using HepaRG (AID 2283461). Particulars: mRNA level, 48 h; actives raise or lower the signal. Summed up:
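Transcript level quantified by Fluidigm TaqMan qRT-PCR with three housekeeping genes for normalization, analyzed for up- or down-regulation against 0.5% DMSO. HepaRG cultures dosed 48 h at eight half-log concentrations up to 100 uM, duplicates.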

Read-out in experiment [17]: ABC Transporter (ABCC3), ABCC3 (gene 8714)
Description: LTEA_HepaRG_ABCC3: Life Technologies and Expression Analysis (LTEA) Assay for ABC Transporter (ABCC3) using HepaRG (AID 2283462). Particulars: mRNA level, 48 h; actives raise or lower the signal. Summed up: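 Transcript level by TaqMan qRT-PCR, normalised to three housekeeping genes, fitted in both directions relative to vehicle. Chemicals tested in duplicate at eight half-log concentrations up to 100 uM for 48 h on HepaRG cells (0.5% DMSO).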

Read-out in experiment [18]: ABC Transporter (ABCC2), ABCC2 (gene 1244)
Description: LTEA_HepaRG_ABCC2: Life Technologies and Expression Analysis (LTEA) Assay for ABC Transporter (ABCC2) using HepaRG (AID 2283464). Particulars: mRNA level, 48 h; actives raise or lower the signal. In outline:
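Endpoint is ABCC2 transcript level from qRT-PCR, normalized to three housekeeping genes and fitted bidirectionally relative to DMSO. Human HepaRG cells received test chemical for 48 h at up to 100 uM (8 points, half-log steps, 0.5% DMSO), duplicate wells.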

Read-out in experiment [19]: ATP-citrate lyase (ACLY), ACLY (gene 47)
Description: LTEA_HepaRG_ACLY: Life Technologies and Expression Analysis (LTEA) Assay for ATP-citrate lyase (ACLY) using HepaRG (AID 2283466). The conditions noted are these: mRNA level, 48 h; actives raise or lower the signal. In outline: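 Differentiated human HepaRG cells in serum-free induction medium exposed 48 h, in duplicate, to eight half-log concentrations from 100 uM top in 0.5% DMSO; ACLY mRNA measured by qRT-PCR, normalized to ACTB, GAPDH, POLR2A, fitted bidirectionally versus DMSO.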

Read-out in experiment [20]: Cyclin D2 (CCND2), CCND2 (gene 894)
Description: LTEA_HepaRG_CCND2: Life Technologies and Expression Analysis (LTEA) Assay for Cyclin D2 (CCND2) using HepaRG (AID 2283449).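 Note: CCND2 transcript measured by TaqMan qRT-PCR and normalised to three housekeeping genes.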 Particulars: mRNA level, 48 h; actives raise or lower the signal. In outline:
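Differentiated human HepaRG cells were exposed for 48 h in serum-free induction medium to eight half-log concentrations topping at 100 uM (0.5% DMSO vehicle). CCND2 mRNA was quantified by TaqMan qRT-PCR, normalised to ACTB, GAPDH and POLR2A, and fitted bidirectionally against DMSO.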

Our source for the outcome and AC50 values is PubChem BioAssay (EPA / NIEHS).

Activity calls are given as the source filed them. Rule for the calls: active = hit-call score of the fitted dose curve at least 0.9, where 1 is the maximum; inactive = score below 0.9.

Chain of Fatty acid synthase (Homo sapiens) (P49327 whole entry, looked up): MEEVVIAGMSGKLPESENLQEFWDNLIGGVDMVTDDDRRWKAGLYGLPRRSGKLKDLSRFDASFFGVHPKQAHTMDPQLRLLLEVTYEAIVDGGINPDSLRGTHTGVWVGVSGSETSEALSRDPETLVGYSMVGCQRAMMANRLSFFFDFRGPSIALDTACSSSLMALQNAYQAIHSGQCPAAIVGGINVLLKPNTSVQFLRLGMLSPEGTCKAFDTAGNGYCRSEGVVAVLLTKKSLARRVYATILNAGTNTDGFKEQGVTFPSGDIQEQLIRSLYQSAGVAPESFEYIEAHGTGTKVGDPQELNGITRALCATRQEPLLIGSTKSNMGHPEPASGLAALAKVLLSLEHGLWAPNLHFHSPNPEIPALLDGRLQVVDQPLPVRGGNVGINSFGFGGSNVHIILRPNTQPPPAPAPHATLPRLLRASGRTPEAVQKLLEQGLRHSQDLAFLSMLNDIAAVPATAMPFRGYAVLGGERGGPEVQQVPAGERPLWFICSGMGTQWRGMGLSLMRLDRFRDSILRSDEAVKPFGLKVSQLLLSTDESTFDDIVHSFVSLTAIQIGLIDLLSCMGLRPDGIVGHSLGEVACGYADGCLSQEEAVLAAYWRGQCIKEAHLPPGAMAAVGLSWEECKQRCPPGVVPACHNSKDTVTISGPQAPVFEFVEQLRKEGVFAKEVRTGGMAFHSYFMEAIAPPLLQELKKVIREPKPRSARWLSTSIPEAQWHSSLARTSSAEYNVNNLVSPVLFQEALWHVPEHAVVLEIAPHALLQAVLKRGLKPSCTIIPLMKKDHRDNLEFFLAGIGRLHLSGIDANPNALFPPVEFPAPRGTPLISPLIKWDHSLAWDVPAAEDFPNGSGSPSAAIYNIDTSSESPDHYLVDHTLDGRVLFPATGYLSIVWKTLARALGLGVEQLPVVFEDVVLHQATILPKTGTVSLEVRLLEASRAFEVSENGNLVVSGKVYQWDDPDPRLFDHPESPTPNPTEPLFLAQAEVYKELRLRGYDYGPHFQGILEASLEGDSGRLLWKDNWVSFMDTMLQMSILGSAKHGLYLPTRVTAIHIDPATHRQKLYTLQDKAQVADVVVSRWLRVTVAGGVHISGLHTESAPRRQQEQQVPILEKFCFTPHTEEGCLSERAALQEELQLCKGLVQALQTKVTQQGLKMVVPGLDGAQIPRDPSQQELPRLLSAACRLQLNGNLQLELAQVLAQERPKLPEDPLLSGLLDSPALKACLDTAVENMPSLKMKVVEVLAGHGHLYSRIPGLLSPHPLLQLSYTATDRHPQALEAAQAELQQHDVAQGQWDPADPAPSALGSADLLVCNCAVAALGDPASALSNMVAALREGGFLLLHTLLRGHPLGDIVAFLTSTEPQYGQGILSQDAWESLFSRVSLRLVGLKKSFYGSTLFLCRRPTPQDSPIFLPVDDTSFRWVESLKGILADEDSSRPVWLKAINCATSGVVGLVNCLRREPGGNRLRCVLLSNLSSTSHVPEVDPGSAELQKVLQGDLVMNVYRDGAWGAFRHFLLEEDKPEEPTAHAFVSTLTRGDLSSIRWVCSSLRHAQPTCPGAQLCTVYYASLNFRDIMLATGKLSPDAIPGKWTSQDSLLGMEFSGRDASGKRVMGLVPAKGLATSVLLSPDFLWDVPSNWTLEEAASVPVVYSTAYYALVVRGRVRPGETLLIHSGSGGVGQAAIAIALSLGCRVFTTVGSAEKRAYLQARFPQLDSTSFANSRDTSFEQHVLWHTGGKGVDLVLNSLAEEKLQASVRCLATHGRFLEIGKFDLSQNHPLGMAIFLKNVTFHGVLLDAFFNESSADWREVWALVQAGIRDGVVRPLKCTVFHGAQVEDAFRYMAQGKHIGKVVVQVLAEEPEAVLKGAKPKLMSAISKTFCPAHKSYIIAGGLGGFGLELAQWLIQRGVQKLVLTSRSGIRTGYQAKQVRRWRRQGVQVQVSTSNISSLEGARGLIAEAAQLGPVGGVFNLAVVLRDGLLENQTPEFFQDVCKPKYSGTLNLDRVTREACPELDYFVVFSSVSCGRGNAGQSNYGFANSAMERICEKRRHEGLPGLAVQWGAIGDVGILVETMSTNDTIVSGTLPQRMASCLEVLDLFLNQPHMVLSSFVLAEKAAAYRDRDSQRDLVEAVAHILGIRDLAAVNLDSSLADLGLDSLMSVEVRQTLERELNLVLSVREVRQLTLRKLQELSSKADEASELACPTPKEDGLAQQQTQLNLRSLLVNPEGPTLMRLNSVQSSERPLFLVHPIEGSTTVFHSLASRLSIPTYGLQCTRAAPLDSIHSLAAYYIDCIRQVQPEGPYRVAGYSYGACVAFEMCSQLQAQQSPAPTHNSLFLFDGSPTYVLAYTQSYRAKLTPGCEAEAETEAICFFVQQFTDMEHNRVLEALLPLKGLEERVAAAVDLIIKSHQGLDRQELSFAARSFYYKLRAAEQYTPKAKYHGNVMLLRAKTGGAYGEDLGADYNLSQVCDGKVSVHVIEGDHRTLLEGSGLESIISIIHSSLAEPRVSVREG

Consider `Cc1cccc2c1ccc1ccccc12`, for which the result in experiment [1], in experiment [2] and in experiment [3] was inactive.

Turning to `O=C1NS(=O)(=O)c2ccccc21`, the outcome in experiment [4], in experiment [5], in [6], in experiment [7], in experiment [8] and in experiment [9] was inactive. Besides, the compound was called inactive in experiment [11], in experiment [12], in experiment [13], in [14], in [15] and in experiment [16]. In addition, the result in experiment [17], in [18] and in experiment [19] was inactive. Also, the AC50 (usually the midpoint of the concentration-response curve, whichever way the signal moves) in [10] is 73.2 µM (active).

Regarding `CCCCCCCCCCCCCCC`, the compound was classed as inactive in experiment [4], in [5], in [20], in experiment [6], in [7] and in [8]. For the same compound, the outcome in experiment [9], in experiment [11], in [12], in experiment [13], in experiment [14] and in experiment [15] was inactive. For the same compound, the call in experiment [16], in experiment [17], in experiment [18] and in [19] was inactive. In experiment [10], the AC50 was 50 µM (active).

Turning to `Oc1cc2ccccc2cc1O`, the call in experiment [1], in experiment [2] and in experiment [3] was inactive.

Regarding `CN(Cc1cnc2nc(N)nc(N)c2n1)c1ccc(C(=O)N[C@@H](CCC(=O)O)C(=O)O)cc1`, the compound was classed as inactive in [4], in [20], in experiment [6], in experiment [7], in experiment [8] and in experiment [9]. For the same compound, the compound was classed as inactive in experiment [10], in experiment [11], in experiment [12], in experiment [13], in experiment [14] and in experiment [15]. In addition, the outcome in [16], in experiment [17], in experiment [18] and in experiment [19] was inactive. Besides, in [5], the AC50 is 3.33 µM (active).

As for `CCC(C)c1ccccc1O` (configuration not stated), the compound was classed as inactive in experiment [4], in [5], in experiment [20], in experiment [6], in experiment [7] and in [8]. Further, the compound was called inactive in [9], in experiment [11], in [12], in experiment [13], in [14] and in experiment [15]. Also, the result in experiment [16], in experiment [17] and in [18] was inactive. For the same compound, in experiment [10], the AC50 was 50 µM (active).
